From PubChem BioAssay (NCI)
This is part of a sample that, as a whole, favours compounds with a hit. Of some 83,000 tested, about 20% had one in any assay.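 96-well plates, one dose, 48 hours. Percent growth reported; active if below 10.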 Unmarked numbers belong to inactive results. Active and inactive are the calls of the source.

System: CCRF-CEM leukemia
Test: NCI-60 one-dose screen, 48 h (100 = growth as untreated, 0 = no growth, -100 = all killed)
Settings: 10 µM unless noted
Method: Growth inhibition of the CCRF-CEM human tumor cell line is measured as a screen for anti-cancer activity. Cells are grown in 96 well plates and exposed to the test compound for 48 hours. Compounds are tested at a single concentration, which is 10^-5 M for most compounds. The reported endpoint is percent growth (GI% or GIPRCNT), where numbers from 0 - 100% represent growth inhibition, and numbers from -100% - 0 represent cell death. For example, a value of 40 represents 60% growth inhibition. A value of 0 means no net growth occurred over the course of the experiment. A value of -40 indicates 40% of cells at the beginning of the experiment died by the end of the experiment. A value of -100 means all cells are dead at the end of the experiment.
NCI-60 Human Tumor Cell Lines Screen was performed using the standard one-dose NCI protocol, which is described in more detail at https://dtp.cancer.gov/discovery_development/nci-60/default.htm.
Compounds with GIPRCNT values below 10 were considered active. Activity score was based on GIPRCNT using the following formula: […]
Score is 0 for GIPRCNT values of 100 or above, 50 for GIPRCNT values of 0, and 100 for GIPRCNT values of -100.

| Structure (SMILES) | growth |
| --- | --- |
| COc1ccc2c(c1)nc(N)c1c3ccccc3cn21 | 74.5% |
| Clc1ccc(CCC(Cn2ccnc2)Sc2c(Cl)cccc2Cl)cc1 (stereo not given) | 35.1% |
| O=C1NCC(Nc2ccc(Br)cc2Cl)C(=O)N1 (stereo not given) | 116% |
| Cc1cc(NC(=O)Nc2cc(Cl)ccc2C)no1 | 109% |
| COc1cc(C2NC(c3ccc(Cl)cc3)C(C)C(=NC(=O)c3cnccn3)C2C)cc(OC)c1OC (stereo not given) | 92.4% |
| O=C(/C=C/c1ccc(O)c(O)c1)N1CCN(c2ccc(Cl)cc2)CC1 | 32.6% |
| CC(=O)NC1(C(=O)O)CCCC1 | 96.4% |
| S=C(c1ccccc1)N1CCN(c2cccc(Cl)c2)CC1 | 84.1% |
| COC(=O)CC1=C(C)/C(=C/c2[nH]c(-c3ccc[nH]3)cc2OC)N=C1C | -13.5% (active) |
| Cc1nn(-c2ccccc2)c2c1oc(=O)c1cc(Cl)ccc12 | 98.1% |
| COC1=CC(c2ccc[nH]2)=N/C1=C\c1[nH]c(C)c(C(=O)CCC(=O)Oc2ccc3c(c2)CCC2C3CC[C@]3(C)C(=O)CC[C@@H]23)c1C (stereo not given in full) | 32.9% |
| COc1ccc(-c2csc(NC(=O)c3cc(OC)c(OC)c(OC)c3)n2)cc1 | 105% |
| OCc1nnn(-c2ccccc2)c1CO | 102% |
| COc1ccc(/C=C/C(=O)Nc2cccnc2Nc2ccc(F)cc2)cc1 | 112% |
| O=C(Nc1cccc2ccccc12)c1cc2c(cc1Br)OCO2 | 94.7% |
| CCOC(=O)C1=C(COCCN)NC(C)=C(C(=O)OC)C1c1ccccc1Cl (stereo not given) | 66.2% |
| COc1ccc(-c2c(-c3cc(OC)c(OC)c(OC)c3)noc2N)cc1 | 9.85% (active) |
| O=[N+]([O-])c1ccc(N/N=C/c2c(O)ccc3ccccc23)nc1 | 2.5% (active) |
| CC[C@@H]1OC(=O)[C@H](C)[C@@H](O[C@H]2C[C@@](C)(OC)[C@@H](O)[C@H](C)O2)[C@H](C)[C@@H](O[C@@H]2O[C@H](C)C[C@H](N(C)C)[C@H]2O)[C@](C)(O)C[C@@H](C)[C@@H]2N[C@@H](COCCOC)O[C@H]([C@H]2C)[C@]1(C)O | 82.4% |
| ClC1C2CC(c3ccccc32)C1Cl (stereo not given) | 96.8% |

| Structure (SMILES) | growth |
| --- | --- |
| COc1ccc2c(c1)nc(N)c1c3cc(C)c(C)cc3cn21 | 70.9% |
| Cn1cc(-c2csc(-c3c[nH]c4ncccc34)n2)c2cc(F)cnc21 | 66.1% |
| C=CC1=C(C(=O)O)N2C(=O)[C@@H](NC(=O)/C(=N\O)c3csc(N)n3)[C@H]2SC1 (stereo in doubt) | 98.1% |
| Clc1cc(Cl)c(OCC#CI)cc1Cl | 27.8% |
| Cc1cc([N+](=O)[O-])c(C)cc1C(=O)O | 104% |
| c1ccc(-n2nnnc2-c2cccc3ccccc23)cc1 | 9.58% (active) |
| CC(=O)c1ccc2c3c(n(C)c2c1)CCCC3 | 86.6% |
| Cc1ccc(C(C)C)cc1NC(=O)Nc1ccc([N+](=O)[O-])cc1 | -14.5% (active) |
| O=[P@@]1(c2ccccc2)O[C@H](COCc2ccccc2)[C@@H](OCc2ccccc2)[C@H](OCc2ccccc2)[C@H]1NCc1ccccc1 | 15.9% |
| COc1cc(/C=C/C(=O)Nc2cccnc2Nc2cc(OC)c(OC)c(OC)c2)cc(OC)c1OC | 66.1% |
| CCCc1nn(C)c2c(=O)[nH]c(-c3cc(S(=O)(=O)N4CCN(C)CC4)ccc3OCC)nc12 | 108% |
| CCCCSc1cc(C)nc(N)n1 | 91.7% |
| CCCCCCC/C(=N\N=C(N)N)c1ccc(O)cc1 | 39.7% |
| N=C(N)/N=C(\CCc1nc2ccccc2[nH]1)c1nc2ccccc2[nH]1 | 99.5% |
| Oc1[nH]c2ccc(Cl)cc2c1/C=c1/ccc2c(c1)N=C(c1ccc(C(F)(F)F)cc1)N=2 | 15.5% |
| NS(=O)(=O)c1ccc(NC2=C(Cl)C(=O)c3ccccc3C2=O)cc1 | 85.7% |
| O=C(CSCC(=O)N/N=C/c1ccccc1O)N/N=C\c1ccccc1O | 3.39% (active) |
| C=C(C)[C@@H]1C[C@H](O)Cc2cc(Cl)cc(Cl)c2N1 | 103% |
| CN1CCCC1c1cccnc1 (stereo not given) | 70% |
| COc1ccc2nccc(/C=C/c3ccnc4ccc(OC)cc34)c2c1 | 59.6% |
